# From PubChem BioAssay AID2732 (Emory University Molecular Libraries Screening Center, 2010)
# In all, about 220,000 compounds went through this assay and about 8,200 (3.7%) were called active. This excerpt belongs to a sample that is enriched for actives. Values without a mark were called inactive.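 The calls were made as follows: active = compounds that reduced the stress-induced luciferase reporter signal by more than about 70% of percent inhibition (limit read from the data); inactive = the rest.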
# Test: inhibitors of CHOP promoter induction, primary screen, cell-based, unfolded protein response, luciferase reporter (AID 2732);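 also: 0% = tunicamycin plus vehicle and 100% = wells without tunicamycin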
# Conditions: CHO-K1 CHOP-promoter luciferase, tunicamycin-induced, 15-18 h; at 10 µM; hits give high values
row,Compound,inhibition
1,CNC(=O)c1csc(Cc2c(Cl)sc3ccc(Cl)cc23)n1,30.4%
2,CC1CCN(CCC(=O)Nc2ccccc2)CC1,-9.3%
3,O=C(c1cc(-c2ccc(O)cc2)on1)N1CCCc2ccccc21,40.4%
4,Cc1ccc(O)c(NC(=O)COc2cc(C)ccc2C)c1,5.05%
5,COc1ccc(-c2nc(CS(=O)CC(=O)NCc3ccccn3)c(C)o2)cc1 (stereo unspecified),7.53%
6,COc1ccc(N2C(=O)C3C(C2=O)C(C(=O)c2ccccc2)N2CCCC32)cc1 (stereo unspecified),11.9%
7,COC(=O)CSc1ncnc2c1cnn2-c1ccc(C)cc1C,-4.08%
8,COc1ccc(-c2cc(C(F)(F)F)nc(S(C)(=O)=O)n2)cc1OC,109% (active)
9,COc1cc([N+](=O)[O-])ccc1NC(=O)CN1CCCC1,-4.65%
10,Cc1onc(-c2ccccc2)c1C(=O)N=C(N)c1ccc(Cl)cc1,6.38%
11,O=C(Nc1cccn(Cc2ccccc2Cl)c1=O)NC1CCCCC1,26.3%
12,FC(F)(F)c1nc(-c2ccccc2)ncc1-c1nnnn1-c1ccccc1,49.3%
13,Cc1ccc2cc(/C=N/Nc3ccc(C(=O)O)cc3)c(Cl)nc2c1,-19%
14,O=C(Nc1ccc(N2CCOCC2)nc1)c1c(F)cccc1F,-6.02%
15,Cc1cc(C)n(C(=O)c2ccc(S(=O)(=O)N3CCCC3)cc2)n1,13%
16,Cc1nc(C(=O)NCc2ccccc2)sc1C1(C)CC(c2cccnc2)=NO1 (stereo unspecified),22.9%
17,O=S(=O)(c1ccccc1)N1CN(Cc2ccc(F)cc2)c2nc3ccccc3nc21,3.85%
18,O=C(Nc1ccc(S(=O)(=O)Nc2nccs2)cc1)c1cc(=O)[nH]c2ccccc12,19.9%
19,COc1ccc(CN(Cc2ccc(OC)cc2)C(=O)c2cccs2)cc1,-9.17%
20,CCOC(=O)c1sc(C)c2c1NC(C)(c1cccc3ccccc13)NC2=O (stereo unspecified),74.8% (active)
21,CSc1n[nH]c(=S)n1N,0.04%

row,Compound,inhibition
1,COc1cc(/C=C2/C(=O)ON=C2C)ccc1OCc1cccc(F)c1,104% (active)
2,O=S(=O)(NC(=S)Nc1ccccc1)c1ccc(F)cc1,-27.1%
3,C=CCNc1scc(-c2ccccc2)[n+]1CC=C,-28.4%
4,Cc1cc2cc(CN(Cc3cccs3)Cc3nnnn3CC3CCCO3)c(=O)[nH]c2cc1C (stereo unspecified),20.8%
5,CCN1/C(=C/c2ccc3ccc(C)cc3[n+]2CC)Sc2ccccc21,73% (active)
6,O=S(=O)(c1ccc(Cl)cc1)N1CCCN(c2ccc(C(F)(F)F)cn2)CC1,21.2%
7,CCOC(=O)c1sc(=S)n(-c2cccc(OC)c2)c1N,7.44%
8,CCOC(=O)CSc1nccc(N(C)C)c1C#N,74% (active)
9,O=C(Nc1ccccc1)O/N=C1\CCCCC1c1ccc([N+](=O)[O-])cc1[N+](=O)[O-] (stereo unspecified),22.1%
10,COC(=O)c1cn(C(=O)c2ccc(Cl)cc2)c2ccccc12,9.55%
11,CCn1c(SCC(=O)Nc2ccc3c(c2)OCCO3)nc2c(c1=O)SC(C)C2 (stereo unspecified),3.73%
12,COc1ccc(COC(=O)c2n[nH]c3ccccc23)cc1F,97.2% (active)
13,COc1ccccc1/C=C/C=N/NC(=O)CN1CCN(Cc2ccccc2)CC1,24.4%
14,Fc1ccc(N2CCN(Cc3cnc(Oc4ccc(Br)cc4)s3)CC2)cc1,21%
15,COc1ccc(NC(=O)c2cn(-c3ccccc3)nc2SC)cc1,14.6%
16,COC(=O)NC1(C(F)(F)F)NC(=O)N(C2CCCCC2)C1=O (stereo unspecified),2.29%
17,Cc1nc(C)c(C(=O)N(c2ccc(C)c(C)c2)C(C(=O)NCc2ccco2)c2ccccc2)s1 (stereo unspecified),-35.7%
18,CCc1nnc(NC(=O)c2sc3nc(C)cc(COC)c3c2N)s1,-32%
19,CCc1c(C)nc2c(-c3ccccc3)c(C)nn2c1Nc1ccc(NC(C)=O)cc1,17.3%
20,COc1ccc(NC(=O)CCN2C(=O)/C(=C/c3ccc4c(c3)OCO4)SC2=S)cc1,-8.39%
21,CCCCN1CCNC1=S,11%

row,Compound,inhibition
1,Cc1ccc(-n2ncc3c(=O)n(-c4ccc(C)c(C)c4)c(-c4ccco4)nc32)cc1,37.9%
2,C=CCOc1nc2c(c(=O)n(C)c(=O)n2C)n1Cc1ccc(Cl)cc1Cl,93.2% (active)
3,O=C(O)CCc1cccnc1,16.7%
4,N#Cc1ccccc1NC(=O)COc1c(Br)cc(Br)c2cccnc12,88.1% (active)
5,O=C(O)C#Cc1cccc2ccccc12,-1.61%
6,CCOC(=O)c1sc2nc(C)[nH]c(=O)c2c1C,3.38%
7,COc1cc(/C=C2/C(=O)NN(c3ccc(F)cc3)C2=O)cc([N+](=O)[O-])c1O,0.68%
8,Cc1ccsc1/C=N/Nc1ccc(Cl)nn1,65.5%
9,Cc1nc2cccnc2nc1C,-3.08%
10,CCOC(=O)N1CCN(c2c(NCCN3CCN(c4ccccc4F)CC3)c(=O)c2=O)CC1,18.8%
11,CNC1(c2nnnn2-c2c(C)cccc2C)CCOC(C)(C)C1 (stereo unspecified),1.67%
12,CN1CCc2ccccc2C1Cc1ccccc1NC(=O)c1sc2ccccc2c1Cl (stereo unspecified),24.9%
13,COC(C[C@H](O)CC(=O)COCc1ccccc1)OC,17.8%
14,NC(=O)c1c(NC(=O)CSc2nc(N)cc(=O)[nH]2)sc2c1CCCC2,15.3%
15,Cc1cc(=O)oc2cc(OCCC[n+]3ccccc3)ccc12,3.91%
16,Cc1ccsc1C(=O)OCC(=O)c1cc(C)n(CC2CCCO2)c1C (stereo unspecified),77.8% (active)
17,CC(Nc1nc(N2CCOCC2)nc2ccccc12)c1ccccc1 (stereo unspecified),16.9%
18,CCC1(CC)Cc2ccccc2-c2nc3ccccc3c(=O)n21,16.7%
19,Cc1ccc(-n2ncc3c2ncn2nc(-c4ccco4)nc32)c(C)c1,105% (active)
